# In PubChem BioAssay AID2391 (Southern Research Specialized Biocontainment Screening …, 2010):
# About 410 (0.13%) of roughly 310,000 compounds were called active. Another 2% or so got no clear call; they are omitted. No rule for the calls is given here. The list is a sample of the results. Results with a measured potency or affinity are listed apart.
# Assay: inhibition of RSV-induced cytopathic effect – HEp-2 cells, primary 10 µM value included (AID 2391)
# Settings: at 10 µM, stronger effect = higher value
row,SMILES,CPE inhibition
1,CCSc1nc(O)cc(=O)n1-c1ccc(OC)cc1,-0.46% (inactive)
2,CC(NC(=O)c1nn(C)c(=O)c2ccccc12)c1ccc(F)cc1 (stereo not drawn),1.39% (inactive)
3,O=C(/C=C/c1cccs1)Nc1sc2c(c1C(=O)O)CCCC2,16.6% (inactive)
4,O=C(/C=C/c1ccco1)Nc1sc2c(c1C(=O)O)CCC2,3.96% (inactive)
5,O=C(O)CCC(=O)Nc1sc2c(c1C(=O)NCc1ccccc1)CCCC2,1.43% (inactive)
6,O=C(Nc1sc2c(c1C(=O)O)CCCCC2)c1ccccc1,2.56% (inactive)
7,Cn1cnnc1Sc1cc(N2CCN(S(=O)(=O)c3ccccc3)CC2)ccc1[N+](=O)[O-],2.72% (inactive)
8,Cc1ccc(S(=O)(=O)N2CCN(c3ccc([N+](=O)[O-])c(Sc4nncn4C)c3)CC2)cc1,2% (inactive)
9,Cc1ccc(C(=O)COC(=O)c2ccncc2)cc1[N+](=O)[O-],1.18% (inactive)
10,CCCCCCCN1C/C=C\C(c2ccc(OC)cc2)N(Cc2ccc(F)cc2)C(=O)[C@H]1Cc1ccccc1 (stereo partly drawn),0.33% (inactive)
11,CCN(CC(=O)NCc1ccccn1)S(=O)(=O)c1cc(Cl)ccc1Cl,-1.64% (inactive)
12,Cc1ccc2[nH]c3c(=O)[nH]ncc3c2c1,-1.42% (inactive)
13,CC(C)(C)NC(=O)C1CN(S(=O)(=O)c2ccccc2)CCN1S(=O)(=O)c1ccccc1 (stereo not drawn),0.62% (inactive)
14,CCNC(=O)C1CN(S(=O)(=O)c2ccccc2)CCN1S(=O)(=O)c1ccccc1 (stereo not drawn),-2.71% (inactive)
15,CCCCn1c(N)c(N(CC(C)C)C(=O)c2c(CC)noc2C)c(=O)[nH]c1=O,-1.37% (inactive)
16,C/C(N)=C(/C#N)C(=O)COC(=O)c1ccccc1O,1.5% (inactive)
17,C/C(N)=C(/C#N)C(=O)COC(=O)c1cc2c(s1)CCC(C)C2 (stereo not drawn),5.48% (inactive)
18,C/C(N)=C(/C#N)C(=O)COC(=O)c1cccc2ccccc12,4.13% (inactive)
19,CNC(=O)COC(=O)c1cc2c(s1)CCCC2,1.88% (inactive)
20,C/C(N)=C(/C#N)C(=O)COC(=O)C(c1ccccc1)c1ccccc1,0.91% (inactive)
21,Cc1cc(C(=O)OCC(N)=O)c(C)n1-c1ccccc1,-3.46% (inactive)
22,C/C(N)=C(/C#N)C(=O)COC(=O)c1ccccc1Oc1ccccc1,2.44% (inactive)

row,SMILES,CPE inhibition
1,Cc1cc(C(=O)COC(=O)c2ccc[nH]c2=O)c(C)n1-c1ccc(F)cc1,2.01% (inactive)
2,[O-]/[N+](=C/c1ccco1)c1ccccc1,2.24% (inactive)
3,COc1cccc(NC(=O)c2ccccc2C(F)(F)F)c1,1.62% (inactive)
4,O=C(c1ccc(Cl)c(S(=O)(=O)N2CCOCC2)c1)N1CCOCC1,-0.1% (inactive)
5,CCCCOC(=O)c1ccc(NC(=O)c2ccc(F)cc2F)cc1,3.03% (inactive)
6,CCOC(=O)c1sc(NC(=O)Cc2ccc(F)cc2)nc1C,17.9% (inactive)
7,NC(=O)CCN1CCN(Cc2nc(C(c3ccccc3)c3ccccc3)no2)CC1,-0.36% (inactive)
8,O=S(=O)(Nc1nc2ccccc2s1)c1cnc(Cl)c(Br)c1,0.69% (inactive)
9,Cc1ccc(Cn2nnc3c(=O)[nH]c(C4CCCN(S(=O)(=O)c5ccc(F)cc5)C4)nc32)cc1 (stereo not drawn),5.93% (inactive)
10,COC(=O)c1ccc(Cn2nnc3c(=O)[nH]c(C4CCCN(S(=O)(=O)c5ccccc5Cl)C4)nc32)cc1 (stereo not drawn),2.61% (inactive)
11,Cc1ccc(Cn2nnc3c(=O)[nH]c(C4CCCN(S(=O)(=O)c5ccccc5F)C4)nc32)cc1 (stereo not drawn),4.65% (inactive)
12,O=c1[nH]c(C2CCCN(S(=O)(=O)c3ccccc3)C2)nc2c1nnn2Cc1cccc(Cl)c1 (stereo not drawn),43% (inactive)
13,COC(=O)c1ccccc1S(=O)(=O)N1CCCC(c2nc3c(nnn3Cc3ccc(C)cc3)c(=O)[nH]2)C1 (stereo not drawn),10.4% (inactive)
14,O=c1[nH]c(C2CCCN(S(=O)(=O)c3ccccc3)C2)nc2c1nnn2Cc1ccccc1F (stereo not drawn),3.4% (inactive)
15,O=c1[nH]c(C2CCCN(S(=O)(=O)c3ccccc3)C2)nc2c1nnn2Cc1ccc2c(c1)OCCO2 (stereo not drawn),60.4% (inactive)
16,Cc1ccc(Cn2nnc3c(=O)[nH]c(C4CCCN(S(=O)(=O)c5ccccc5)C4)nc32)cc1 (stereo not drawn),13% (inactive)
17,CN1CCN(/C(=N\O)c2nonc2N)CC1,-0.46% (inactive)
18,Cc1ccc(-c2[nH]c3cc(C(=O)NCCCn4ccnc4)ccc3c(=O)c2O)cc1,1.07% (inactive)
19,O=C(CCN1C(=O)S/C(=C\C=C\c2ccccc2)C1=O)Nc1ccc(O)cc1,-1.82% (inactive)
20,CCOC(=O)CC(NC(=O)C(CC)c1ccccc1)c1ccccc1Cl (stereo not drawn),3.39% (inactive)
21,COc1ccc(N2CCN(S(=O)(=O)c3ccc(OC)c(C(=O)N4CCOCC4)c3)CC2)cc1,0.25% (inactive)
22,COc1ccccc1C(=O)C1CCCN(C(=O)c2ccccn2)C1 (stereo not drawn),2.51% (inactive)

row,SMILES,CPE inhibition
1,Cc1ccc(CN(C)C(=O)COC(=O)CSc2ccc(C(N)=O)cc2[N+](=O)[O-])cc1,-0.57% (inactive)
2,COC(=O)c1ccc(NC(=O)c2ccccc2-c2ccccc2C(=O)O)cc1,0.77% (inactive)
3,CCCCCCC(=O)Nc1c2c(nc3ccccc13)N(C)CC2,0.9% (inactive)
4,O=C(Nc1ccc(F)cc1F)N1CCCC(c2nc(-c3ccc(F)cc3)no2)C1 (stereo not drawn),14.7% (inactive)
5,O=C(Nc1cccc(Cl)c1)Nc1nnc(CC2=CCCCC2)s1,5.11% (inactive)
6,CCOc1ccc(S(=O)(=O)N(C)CC(=O)NCc2ccccn2)cc1Cl,1.39% (inactive)
7,COCCN1C(=O)C(CC(=O)Nc2ccc(C(=O)O)cc2)SC1=Nc1ccccc1 (stereo not drawn),1.29% (inactive)
8,COCCN1C(=O)C(CC(=O)Nc2ccc(C(C)=O)cc2)SC1=Nc1ccccc1 (stereo not drawn),2.47% (inactive)
9,COc1ccc(OCc2n[nH]c(=S)n2Cc2ccco2)cc1,2.67% (inactive)
10,Cc1ccc(C2C3=C(CCCC3=O)N=C3c4ccccc4C(=O)C32)cc1 (stereo not drawn),11.5% (inactive)
11,O=C1CCCC2=C1C(c1ccc(Cl)cc1)C1C(=O)c3ccccc3C1=N2 (stereo not drawn),58.3% (inactive)
12,CCOc1nc(Nc2ccc(OC)cc2)nc(N2CCOCC2)n1,2.38% (inactive)
13,COc1ccc(C(=O)/C=C/NCc2ccc(F)cc2)cc1OC,4.99% (inactive)
14,Cc1ccc(C)c(S(=O)(=O)N2CCCOC2CNC(=O)C(=O)NCc2cccs2)c1 (stereo not drawn),1.48% (inactive)
15,CCN(CC)c1ccc(CN(C(=O)c2cccs2)C2CCS(=O)(=O)C2)cc1 (stereo not drawn),1.38% (inactive)
16,COc1ccc(NC(=O)Nc2cc3oc4ccccc4c3cc2OC)cc1,9.45% (inactive)
17,COc1cc2c(cc1NC(=O)Nc1ccc(C)cc1)oc1ccccc12,33% (inactive)
18,CCS(=O)(=O)Nc1ccc(C2=NN(S(=O)(=O)CC)C(c3cccs3)C2)cc1 (stereo not drawn),2.5% (inactive)
19,Cc1ccc(CS(=O)Cc2ccc(C(=O)NCC(C)c3ccccc3)o2)cc1 (stereo not drawn),1.69% (inactive)
20,COCCCNC(=O)CN(c1cc(Cl)ccc1OC)S(C)(=O)=O,0.7% (inactive)
21,C=CCNC(=O)c1ccc(-c2nc(-c3ccc(Cl)cc3Cl)cs2)cc1,3.05% (inactive)
22,O=C(O)c1ccc(-c2nc(-c3ccccc3Cl)cs2)cc1,15.1% (inactive)

row,SMILES,CPE inhibition
1,CCOc1ccc(C(C(=O)NC2CCCC2)N(CCOC)C(=O)CNC(=O)c2ccco2)cc1 (stereo not drawn),0.14% (inactive)
2,CS(=O)(=O)c1ccc(Cl)c(NC(=O)CSc2n[nH]c(N)n2)c1,-0.18% (inactive)
3,CCC(C)NCC(=O)Nc1cc(S(=O)(=O)N(CC)c2ccccc2)ccc1Cl (stereo not drawn),10.6% (inactive)
4,CCN(c1ccccc1)S(=O)(=O)c1ccc(OC)c(NC(=O)Cc2ccc(F)cc2)c1,13.4% (inactive)
5,CCN(c1ccccc1)S(=O)(=O)c1ccc(OC)c(NC(=O)Cc2ccc(OC)c(OC)c2)c1,8.13% (inactive)
6,CCN(c1ccccc1)S(=O)(=O)c1ccc(Cl)c(NC(=O)CSc2nncn2C)c1,4.02% (inactive)
7,CCN(c1ccccc1)S(=O)(=O)c1ccc(Cl)c(NC(=O)CSc2nncs2)c1,14.1% (inactive)
8,CCN(c1ccccc1)S(=O)(=O)c1ccc(Cl)c(NC(=O)CSc2nnc(C)s2)c1,17.6% (inactive)
9,Nc1nc(SCC(=O)Nc2cc(S(=O)(=O)N3CCOCC3)ccc2Cl)n[nH]1,0.46% (inactive)
10,CCC(=O)NC(=S)Nc1ccc2oc(-c3ccc(OC)cc3)nc2c1,-0.44% (inactive)
11,Cc1[nH]c2c(Cl)cccc2c(=O)c1CN1CCCCCC1,-1.59% (inactive)
12,CC(=O)c1ccc(C(=O)NC2CCCN(Cc3ccccc3F)C2)cc1 (stereo not drawn),-0.91% (inactive)
13,Cc1nc(N)nc(N/N=C/c2c(F)cccc2Cl)n1,0.02% (inactive)
14,O=C1CS/C(=N/N=C\c2ccn[nH]2)N1,6.91% (inactive)
15,Cc1c(C(=O)O)cccc1-c1ccc(/C=N/n2cnnc2)o1,0.79% (inactive)
16,COc1ccc(C(=O)OCC(=O)N(C)C2CCS(=O)(=O)C2)cc1Br (stereo not drawn),1.57% (inactive)
17,CCOC(=O)c1c(CC(C)C)csc1NC(=O)COC(=O)c1cc(OC)c(OC)cc1[N+](=O)[O-],3.28% (inactive)
18,C[C@@H]1NS(=O)(=O)[C@H]2C[C@@H]3C=C[C@]2(O3)[C@H]1OC(=O)Nc1ccc(C(F)(F)F)cc1[N+](=O)[O-],0.31% (inactive)
19,Cc1cc(C(=O)O[C@H]2[C@H](Cc3ccccc3)NS(=O)(=O)[C@H]3C[C@@H]4C=C[C@]23O4)ccc1[N+](=O)[O-],1.3% (inactive)
20,CCN(Cc1ccccc1)C(=O)Cc1c[nH]c2ccccc12,4.41% (inactive)
21,Cc1ccc(-c2ccc(/C=N/NC(=S)Nc3ccccc3)o2)cc1[N+](=O)[O-],17.4% (inactive)
22,O=[N+]([O-])c1ccc(-c2ccc(/C=N/O)o2)cc1,11.6% (inactive)
